# High-throughput results from PubChem BioAssay.
# Only some compounds are listed: those with a hit (about 9.4% of all), similar ones and a draw of the others.
# Rab9 promoter act – activates the Rab9 promoter | Huh7 Rab9 promoter-luciferase reporter, luminescence, 24 h | Potency, µM (top dose mostly 9.22 µM), actives largely listed as activators | 320,000 compounds, 2.8% hits | AID 485297; further: nearly all actives have a fitted effect of over 60% in size
#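 Cells were plated at 1500 per well in reduced-serum medium with 10% FBS and left 2 h. Compound in DMSO was then added for 24 h at 37 °C. Reporter signal was read by luminescence after 10 min with luciferase detection reagent.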
# NPC1 promoter act – activators of NPC1 promoter; AID 485313; Huh7 NPC1 promoter luciferase reporter, 24 h; Potency, µM (top dose mostly 9.22 µM), actives largely listed as activators; 320,000 compounds, 2.4% hits; further: nearly all actives have a fitted effect of over 60% in size
#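 Quantitative HTS used a cell-based reporter: Huh7 cells stably bearing the NPC1 promoter upstream of luciferase were treated with compounds for 24 h, and promoter activation was read as luminescence.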
# SMN2 splice up – enhancers of SMN2 splice variant expression; HEK293 SMN2-luciferase splicing reporter, luminescence, 30-36 h; Potency, µM (doses to about 46.1 µM), most hits filed as activators; 210,000 compounds, 2.8% hits; AID 1458; further: nearly all actives have a fitted effect of over 55% in size
#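 qHTS luciferase splicing reporter: luminescence rises when SMN2 exon 7 is included in transfected HEK293 cells. Compound exposure lasted 30-36 h at 37C, with 4.5 mM final sodium butyrate as control, followed by a ONE-Glo read.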
# FLuc counter – inhibits or activates purified firefly luciferase, miR-21 counter-screen | P08659 | Potency, µM (top dose mostly 57.5 µM), hits mostly inhibitors | AID 588342 | 360,000 compounds, 6.9% hits | purified FLuc, Km substrates, luminescence inhibition; further: nearly all actives have a fitted effect of over 55% in size
# Target sequence (P08659 whole entry, looked up): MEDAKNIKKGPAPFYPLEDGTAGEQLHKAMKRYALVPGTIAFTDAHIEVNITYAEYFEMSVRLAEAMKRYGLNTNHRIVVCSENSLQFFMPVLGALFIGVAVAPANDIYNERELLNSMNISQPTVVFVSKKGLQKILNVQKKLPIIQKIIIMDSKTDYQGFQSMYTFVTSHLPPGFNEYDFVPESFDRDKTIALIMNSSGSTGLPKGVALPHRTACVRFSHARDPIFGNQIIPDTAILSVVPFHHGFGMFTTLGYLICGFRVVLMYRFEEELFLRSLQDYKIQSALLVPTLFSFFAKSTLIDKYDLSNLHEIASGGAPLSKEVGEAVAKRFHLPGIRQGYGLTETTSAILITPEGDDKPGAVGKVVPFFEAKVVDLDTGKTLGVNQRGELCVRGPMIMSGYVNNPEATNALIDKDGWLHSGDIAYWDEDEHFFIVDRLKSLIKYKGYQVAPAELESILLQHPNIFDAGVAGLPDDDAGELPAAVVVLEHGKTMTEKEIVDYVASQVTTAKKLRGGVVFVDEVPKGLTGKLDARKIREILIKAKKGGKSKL
#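 Biochemical qHTS of compounds, final roughly 60 µM downward over six points, against 10 nM purified firefly luciferase using Km concentrations of substrates (10 uM D-luciferin, 10 uM ATP) in Tris acetate pH 7.5 buffer; luminescence output.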
# ELG1 repair inh – inhibitors of ELG1-dependent DNA repair in HEK293T cells; Potency, µM (highest dose often 46.1 µM), usual class: inhibitors; AID 504467; 330,000 compounds, 2.3% hits; HEK293T ELG1-luciferase reporter, luminescence, 16 h; DNA damage induced by 5-fluorouridine; further: nearly all actives have a fitted effect of over 55% in size
#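 5-Fluorouridine DNA damage + compound/DMSO, 2,000 cells/well, 16 h, 37 °C/5% CO2. ONE-Glo, 30 min RT, luminescence. Readout = decrease in reporter signal.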
# ELG1 genotoxic – induces genotoxicity in HEK293T cells with luciferase-tagged ELG1; HEK293T ELG1-luciferase reporter, luminescence, 16 h; Potency, µM (titrated, usually from 46 µM), most hits filed as activators; 330,000 compounds, 1.3% hits; further: nearly all actives have a fitted effect of over 60% in size
#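 Luminescence read-out: rising ELG1-luciferase signal, reflecting elevated ELG1 protein under genetic stress, flags genotoxic compounds. Cells were treated for 16 hr at 37 °C before ONE-Glo detection.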
# Hits are given with their value; . = inactive; ? = inconclusive; / = no result shown; [ ] = dose if it differs, or a comment. The call rests on the fitted dose curve; in most records, active means well fitted curve in the direction sought with a large enough effect; inconclusive means small, poorly fitted or top-dose-only effect, or another doubt; inactive means no such curve, though single readings can be large; an effect the other way counts as inactive or inconclusive.
SMILES,Rab9 promoter act,NPC1 promoter act,SMN2 splice up,FLuc counter,ELG1 repair inh,ELG1 genotoxic
COc1cc(/C=C/C(=O)c2ccccc2O)cc(OC)c1OC,.,.,.,?,.,?
COCCN=C1NN=C(c2ccc(C)c([N+](=O)[O-])c2)CS1,4.47µM,2.82µM,11.2µM,15.1µM,?,18.3µM
Cc1c(CCC(=O)N[C@@H](CC(C)C)C(=O)O)c(=O)oc2cc3oc4c(c3cc12)CCCC4,.,.,/,17µM,?,.
O=C(/C=C/c1ccco1)Nc1cccnc1,?,?,?,19µM,?,?
Cc1csc2nc(-c3cccc(NC(=O)c4ccccc4Cl)c3)cn12,/,/,/,12µM,/,/
COc1cccc(C(=O)Nc2cccc(OC(C)=O)c2)c1,?,?,11µM,?,?,.
CN(C)c1ccc(-c2nnc(-c3cccs3)o2)cc1,0.316µM,0.501µM,2.24µM,0.757µM,?,?
CCOc1ccc2nc(NC(=O)c3ccccn3)sc2c1,?,0.1µM,/,0.379µM,?,?
COc1ccc(/C=N/Nc2nccnc2Cl)cc1,0.447µM,1.26µM,14.1µM,2.69µM,?,1.46µM
Cc1ccc(S(=O)(=O)N(Cc2nc(-c3cccc(C)c3)no2)C2CCCCC2)cc1,/,/,.,.,/,/
O=C(COc1ccccc1)NNc1nc2c(F)cc(F)cc2s1,.,.,.,.,.,.
Cc1cccc(NC(=O)NCc2ccc3[nH]c(C)cc3c2)c1,?,?,.,19µM,?,?
CC(C)Oc1ccc(C(=O)NCc2cccs2)cc1,?,.,.,13µM,?,?
CCC(=O)N1CCc2cc(CNC(=O)c3ccc(F)cc3)ccc21,/,/,/,.,/,/
Nc1nc2ccc(Cc3ccncc3)cc2s1,?,.,/,17µM,?,?
CCOc1ccc(CC(=O)NCCc2sc3nc(-c4ccc(F)cc4)nn3c2C)cc1,/,/,/,.,/,/
CCOC(=O)c1cnc(N2CCN(c3ccc(C)cc3C)CC2)c2ccccc12,/,/,/,.,/,/
CCOC(=O)C(=O)NCc1ccc(/C=C2/N=C(C)C(C(=O)OCC)=C2O)o1,.,.,/,.,.,.
O=C1C2C3C=CC(C4CC34)C2C(=O)N1c1cccc2ccccc12 (configuration not stated),.,.,/,6.7µM,?,.
Cc1ccc(-c2cc(C(=O)NC(C)c3ccccc3)c3ccccc3n2)cc1C (configuration not stated),/,/,/,.,/,/
COC(=O)c1c(NC(=O)c2cccs2)sc2c1CCC(C)C2 (configuration not stated),?,?,.,11µM,?,.
Cc1ccc(O)c(C=Nc2ccc3[nH]ncc3c2)c1,.,.,.,19µM,.,.
O=C(N/N=C/c1ccc[nH]1)c1cc2ccccc2cc1O,.,.,/,6.7µM,.,.
COc1ccc(CNC(=O)CC23CC4CC(CC(C4)C2)C3)cc1OC,.,.,/,15µM,.,.
Cc1ccc(-n2nc3cc(C)c(NC(=S)NC(=O)/C=C/c4ccco4)cc3n2)cc1,.,.,?,11µM,?,8.2µM
SMILES,Rab9 promoter act,NPC1 promoter act,SMN2 splice up,FLuc counter,ELG1 repair inh,ELG1 genotoxic
CC1CN(C(=O)c2cn3ccccc3n2)CC(C)O1 (configuration not stated),.,.,.,12µM,?,.
O=C(CSc1ccccc1)NC1=NCCS1,.,.,/,13µM,.,.
CCOc1ccccc1N(C)C(=O)c1c2c(nc3ccccc13)C(=O)N(C1CCCCC1)C2,/,/,/,.,/,/
COc1cc(-c2cc(C(=O)OCC(=O)NC3CC3)c3ccccc3n2)cc(OC)c1OC,/,/,/,/,12µM,.
COc1ccc(CCNc2ccc(N3C(=O)CC(C)C3=O)cc2[N+](=O)[O-])cc1 (configuration not stated),.,.,/,.,.,.
CN(CC(=O)Nc1ccc(F)cc1)C(=O)c1cc(-c2cccs2)nn1-c1ccccc1,.,.,/,.,?,.
C/C(=N/OCO/N=C(/C)c1ccc(F)cc1)c1ccc(F)cc1,.,.,8.91µM,.,.,.
Cc1c(CCC(=O)NCc2cccc(Cl)c2)c(=O)oc2c(C)c(O)ccc12,/,/,.,.,/,/
COc1ccc(N2CCOCC2)c(NC(=O)c2ccc3c(c2)OCO3)c1,.,.,/,.,.,.
CCOC(=O)c1c(NC(=O)/C=C/c2ccccc2)sc2c1CCCC2,/,/,.,.,/,/
COc1ncc2nc(CCc3ccccc3)c(=O)n(CCC#N)c2n1,/,/,.,/,/,/
CCOc1ccc(NC(=O)C(C)n2c(=O)cc(C)c3c(C)nn(-c4ccccc4)c32)cc1 (configuration not stated),/,/,/,.,/,/
CCOC(=O)COc1ccc(-c2nnc(-c3ccccc3)o2)cc1,.,.,/,6.01µM,?,.
COc1ccc2cc3cc(C(=O)N(C)C4CCCCC4)oc3nc2c1,2.2µM,2.2µM,/,7.6µM,?,?
Cc1ccc(-c2nc(N/N=C/c3cccnc3)c3ccccc3n2)cc1,3.5µM,?,?,0.12µM,?,?
COc1ccccc1NC(=O)c1cccs1,.,.,.,.,?,.
COc1ccc(-c2csc3ncnc(N4CCN(c5cccc(OC)c5)CC4)c23)cc1,.,.,/,.,6.51µM,.
COc1ccccc1NC(=O)C1=C(C)Nc2nc(SCc3cc(C)ccc3C)nn2C1c1ccccc1 (configuration not stated),/,/,/,.,/,/
CC(=O)C(/C=N/c1cc(-c2ccc(C)cc2)nn1-c1ccccc1)=C(\C)O,4µM,4µM,?,?,?,?
COc1ccc(OCC(=O)OCc2cc(=O)n3nc(C4CC4)sc3n2)cc1,/,/,/,.,/,/
Clc1ccsc1-c1csc(-c2cccnc2)n1,?,.,.,11µM,?,?
COc1ccc2oc(-c3cccc(NC(=O)c4ccc(C#N)cc4F)c3)nc2c1,/,/,.,.,/,/
Cc1c(/C=N/NC(=O)CNc2ccccc2)c2ccccn2c1C(=O)c1ccc(Cl)cc1,.,.,/,.,23µM,.
Cc1cc(C)c(-c2n[nH]c3c2C(c2ccccc2F)N(Cc2ccco2)C3=O)c(O)c1 (configuration not stated),/,/,.,.,/,/
COc1ccc(CCOC(=O)c2ccc(NC(=O)CC#N)cc2)cc1,.,.,/,.,.,.
Cc1ccc(/C=N/NC(=O)Nc2ccccc2)o1,3.16µM,2.51µM,11.2µM,10.7µM,?,?
